An excerpt weighted towards active compounds, which were near 6% of everything screened.
DRD3 agonist = agonists of human D3 dopamine receptor. D3R DiscoveRx beta-arrestin cells, luminescence, 90 min. AID 652048. max activation, %. 410,000 compounds, 0.58% hits; in the data active means max activation above about 30%; further: 0% is about no effect
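Cells at 1500/well, incubated overnight, then treated with pinned compounds (dopamine as control) for 90 min at 37 degrees C. DiscoveRx reagent added for 30 - 60 minutes at room temperature; luminescence read.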
D1 ag = human D1 receptor agonism; activation, % at 2 µM; HEK293 T-REx D1 cells, calcium flux, agonist mode; 360,000 compounds, 1% hits; in the data active means activation above about 30%; further: 0% is about no effect
Target sequence (P21728 whole entry, looked up): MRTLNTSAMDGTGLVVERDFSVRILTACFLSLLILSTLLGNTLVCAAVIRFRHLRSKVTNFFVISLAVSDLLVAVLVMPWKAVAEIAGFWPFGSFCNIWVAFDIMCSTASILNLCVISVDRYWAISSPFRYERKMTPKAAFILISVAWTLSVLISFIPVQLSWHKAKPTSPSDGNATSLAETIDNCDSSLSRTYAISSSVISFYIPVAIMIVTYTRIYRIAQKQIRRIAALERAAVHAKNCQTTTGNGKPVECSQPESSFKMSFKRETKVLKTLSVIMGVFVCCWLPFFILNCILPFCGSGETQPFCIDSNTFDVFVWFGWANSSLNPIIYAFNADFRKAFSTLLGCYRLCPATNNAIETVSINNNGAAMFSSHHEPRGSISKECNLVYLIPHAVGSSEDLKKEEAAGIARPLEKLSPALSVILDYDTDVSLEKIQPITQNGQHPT
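Tetracycline-induced HEK293 TREx D1 cells, force-coupled to calcium signalling, were dye-loaded with a no-wash calcium kit. Compound was pin-added after a 10 s baseline. Fluorescence was read kinetically at 1 cycle/s for 180 s, with calcium rises flagged as agonism.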
DRD3 antagonist = D3 dopamine receptor (human) antagonism; 360,000 compounds, 2.5% hits; D3R cells, DiscoveRx beta-arrestin luminescence, antagonist mode; stronger effect = lower value; max response, negative = inhibition, %; P35462; in the data active means max response below about -50%; inconclusive means no clear call, values can overlap the other calls; further: on the % scale 0 is the no-effect control and ±100 the full control effect
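Cells expressing the human receptor were seeded at 1500 cells/well, incubated overnight at 37 degrees C in 5% CO2, then exposed to library compounds with dopamine controls for 90 minutes at 37 degrees C before luminescent detection.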
D1 antag = human D1 dopamine receptor antagonism | P21728 | HEK293 TREx D1 cells, calcium flux, dopamine EC80; stronger effect = lower value | activity change, negative = inhibition, % at 10 µM | 360,000 compounds, 3.2% hits | AID 504652; in the data active means activity change below about -30%; further: on the % scale 0 is the no-effect control and ±100 the full control effect
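Using tetracycline-induced force-coupled D1 Hek293 cells and a calcium dye, signals were followed for 180 s after compound, then for 180 s after EC80 dopamine, to detect inhibitors.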
D1 potentiator = enhances dopamine response at the human D1 receptor; 360,000 compounds, 0.036% hits; P21728; HEK293 TREx D1 cells, calcium flux, dopamine EC20 potentiation; potentiation, % at 10 µM; AID 504651; in the data active means potentiation above about 30%; further: 0% is about no effect
* = called active by the depositor; u = inconclusive; x = not tested or not shown.

SMILES	DRD3 agonist	D1 ag	DRD3 antagonist	D1 antag	D1 potentiator
CCC(=O)N1c2ccccc2CC1C(=O)NCCN1CCN(c2cc(Cl)ccc2C)CC1 (centres undefined)	-27	0	x	2	0
O=C1CCc2cc(S(=O)(=O)Nc3ccccc3Cl)ccc2N1	5	3	17	-7	-2
O=C(CCc1ccc(O)c(O)c1)NNC(=S)Nc1ccc(Br)cc1Cl	37*	8	u	-23	-8
CCOC(=O)c1ccccc1NS(=O)(=O)c1ccc(N2CCCCS2(=O)=O)cc1	-15	9	x	-22	2
CCCCC/C(=N\NC(=O)CCC(=O)NCc1ccccc1)c1ccccc1	0	1	13	-4	-4
O=C(CN(Cc1ccccc1)C(=O)c1csnn1)NCc1ccccc1	-9	0	-9	-67*	-7
CCOC(=O)N1CCC(N2Cc3cccc(C(=O)Nc4ccc(F)cc4)c3C2=O)CC1	-2	0	-4	-53*	-2
COc1ccccc1NC(=O)CSC(N)=O	4	1	-107*	13	0
CCn1c2ccccc2c2nnc(SCC(=O)Nc3ccccc3OC)nc21	-4	5	x	-33*	-1
COC(=O)c1ccc(Oc2coc3cc(OCc4cnn(-c5ccccc5)c4)ccc3c2=O)cc1	2	4	7	-38*	-3
CN[C@@H]1[C@@H](O[C@H]2O[C@H](CO)[C@@H](N)[C@H](O)[C@H]2O)O[C@H]2C[C@@H](N)[C@@H](O[C@H]3[C@H](O)[C@@H](O)[C@H](N)C[C@@H]3N)O[C@@H]2[C@@H]1O	5	x	x	x	x
Cc1ccc(C(C)C)c(OCC(=O)N/N=C/c2cccn2C)c1	31*	1	37	-21	-6
CCOC(=O)C1=CN(Cc2cccc(I)c2)S(=O)(=O)N(C)C1C (centres undefined)	-49	x	-67*	x	x
Cc1cccc(NC(=O)Cn2c(=O)n(CCC(=O)N3CCc4ccccc4C3)c(=O)c3ccccc32)c1	-1	3	x	-18	1
N#C/C(=C/c1ccc(Cl)cc1)c1nc(-c2ccc(Br)cc2)cs1	3	2	x	-7	-3
CCOC(=O)c1ccccc1NC(=O)COC(=O)CC(C)(C)CC1=NS(=O)(=O)c2ccccc2N1	7	14	x	-37*	0
CSc1cccc(CN2CCN(Cc3ccccc3)C(CCO)C2)c1 (centres undefined)	0	8	-54*	9	-6
COC(=O)CN1C(=S)N(c2ccc(OC)cc2)C(=O)/C1=C/c1ccc(OC)cc1	-16	6	-15	-4	1
Cc1ccccc1CCN(C(=O)CN1C(=O)c2ccccc2S1(=O)=O)C(C(=O)NCC1CCCO1)c1ccncc1 (centres undefined)	-22	1	-21	-12	0
Cc1cc(=O)n2nc(N3CCC(C(=O)Nc4ccc(C(C)C)cc4)CC3)sc2n1	4	0	x	-3	1
O=C(CN1CCCN(Cc2cccc(F)c2)S1(=O)=O)Nc1ccc2c(c1)OCCO2	3	-2	x	3	0
C=CCCCCCCCCC(=O)OC	1	x	x	x	x
Cc1ccc(C(=O)Nc2ccc(N3CCN(C)CC3)cc2)c(Cl)c1	-7	0	-12	-33*	-8
CCC1S/C(=N/N=C/c2ccco2)N(Cc2ccc(F)cc2)C1=O (centres undefined)	0	3	-10	-3	4
COc1ccccc1N1CCN(C(c2cccs2)c2nnnn2C2CCCC2)CC1 (centres undefined)	-13	1	14	-35*	-5
SMILES	DRD3 agonist	D1 ag	DRD3 antagonist	D1 antag	D1 potentiator
Clc1ccc(SCCOCCN2CCCCCC2)cc1	-8	6	-115*	-16	-7
NC1=NC(=Nc2ccccc2)c2ccccc21	2	0	u	4	-8
O=c1oc2cc(O)ccc2cc1-c1nc(-c2ccc(Cl)c(Cl)c2)cs1	6	46*	x	7	3
O=C(Nc1nnc(S(=O)(=O)N2CCCCC2)s1)c1cccc(Br)c1	0	30*	25	-5	-4
CCOc1ccc(NC(=O)C(C)n2c(=O)cc(-c3ccccc3)c3c(C)nn(C)c32)cc1 (centres undefined)	-3	0	x	2	-5
COCCN(Cc1cc2cc3c(cc2nc1Cl)OCO3)C(=O)c1ccc(C)cc1	3	66*	11	-3	3
Cc1ccc(CN2CCC(C)(Oc3cccc(Cl)c3)C2)cc1 (centres undefined)	-22	x	-103*	x	x
c1ccc2c(c1)CC(N1CCCCC1)c1ccccc1S2 (centres undefined)	-3	x	-1	x	x
COc1ccc(CCNC(=O)Cc2c(C)c3c(cc(C)c4c(C)coc43)oc2=O)cc1OC	3	0	x	1	0
O=C(CCc1[nH]c2ccccc2c1Sc1ccccc1)NCCO	-4	48*	-19	6	-7
COc1ccc(OC)c(C2C=C(C34CC5CC(CC(C5)C3)C4)NC(=S)N2)c1 (centres undefined)	-9	0	u	20	6
CCOC(=O)c1c(C)oc2ncnc(N3CCN(c4ccccc4F)CC3)c12	0	2	x	13	-4
CCCCCCc1cc2cc(S(=O)(=O)c3ccc(Cl)cc3)c(=O)oc2cc1O	21	32*	19	-6	-2
CCOc1ccc(-n2nc(CO)c(C(=O)NCCCc3ccccc3)n2)cc1	-6	9	x	8	-2
COc1ccc(NC(=O)N2CCc3c(sc4c3CCCC4)C2c2ccc(F)cc2)cc1 (centres undefined)	-17	2	x	4	-1
CC(=O)Nc1ccc(OCC(O)CN2CCN(c3ccc(Cl)cc3)CC2)cc1 (centres undefined)	3	10	-72*	-27	-8
Cc1cc2nc(-c3cccc(NC(=O)c4cccc5ccccc45)c3)oc2cc1C	-12	2	x	4	-1
CC(C)(C)NC(=O)C1CCC(C)(C(=O)O)C1(C)C (centres undefined)	33*	4	15	2	3
CCCOc1ccc(C2=NC(c3ccc(F)cc3)=Nc3ccc(OC)cc3N2)cc1	-9	6	x	-8	1
Cc1ccc(-c2nc(CN3CCCCC3)cc(CN3CCCCC3)c2O)cc1	-15	10	-55*	-3	-7
CCn1c(=O)cc(SCC(=O)NCCCN2CCN(c3ccccc3F)CC2)c2ccccc21	-33	30*	-82*	-81*	-14
CCN(CC(=O)Nc1c(F)cccc1F)C(=O)CNC(=O)c1ccc2ccccc2c1	-11	11	0	20	x
CN(CCOc1ccc(Br)cc1)CC(O)c1ccccc1 (centres undefined)	-13	1	-18	-6	7
C=CCNCCCCOc1c(Cl)cc(C)cc1Br	-3	9	18	27	-9
CC(=O)Nc1cc(-c2ccc(CO)cc2)cn2c(-c3ccc(F)cc3)cnc12	-5	x	-50*	x	x
COc1ccc(Cl)cc1NC(=O)C(C)OC(=O)C1=NNC(=O)CC1 (centres undefined)	-1	0	1	-66*	-2
O=C(COC(=O)c1ccc(S(=O)(=O)N2CCCCC2)cc1)Nc1ccccc1	3	34*	-6	11	x
O=C(COc1ccc(Br)cc1)N1CCCCCC1	-17	0	-59*	-8	-3
CCC(=O)N1CCc2cc(S(=O)(=O)NCCC(=O)NCc3ccc(F)cc3)ccc21	4	0	2	-20	-2
FC(F)(F)c1ccccc1Cc1c(-c2cccc(Cl)c2)nc2ccc(Cl)cn12	57*	x	-15	x	x

Bioassay records: PubChem BioAssay, National Center for Advancing Translational Sciences (NCATS)
